Compounds without any hit were thinned out: in the full panel of roughly 83,000, 20% have a hit.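 A percent growth of 40 corresponds to 60% growth inhibition; 0 means no net growth; -100 means all cells died. Active threshold: below 10.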 Values without a mark were called inactive. The source made the active and inactive calls.
Columns and labels:
Assay in all cases: NCI-60 one-dose screen, 48 h (100 = growth as untreated, 0 = no growth, -100 = all killed)
NCI-H226 lung = settings: 10 µM unless noted
NCI-H322M lung = settings: 10 µM unless noted
HOP-62 NSCLC = settings: 10 µM unless noted
NCI-H460 lung = settings: 10 µM unless noted
HOP-92 NSCLC = settings: 10 µM
NCI-H522 lung = settings: 10 µM unless noted
A549/ATCC NSCLC = settings: 10 µM unless noted
786-0 renal = settings: 10 µM unless noted
COLO 205 colon = settings: 10 µM unless noted
DU-145 prostate = settings: 10 µM unless noted
K-562 leukemia = settings: 10 µM unless noted
MALME-3M melanoma = settings: 10 µM unless noted
MDA-MB-231 breast = settings: 10 µM unless noted
SF-268 CNS = settings: 10 µM unless noted
SF-295 CNS = settings: 10 µM unless noted
SF-539 CNS = settings: 10 µM unless noted
UACC-257 melanoma = settings: 10 µM unless noted
RXF 393 renal = settings: 10 µM unless noted
M14 melanoma = settings: 10 µM unless noted

Compound	growth (NCI-H226 lung) [%]	growth (NCI-H322M lung) [%]	growth (HOP-62 NSCLC) [%]	growth (NCI-H460 lung)	growth (HOP-92 NSCLC)	growth (NCI-H522 lung)	growth (A549/ATCC NSCLC) [%]	growth (786-0 renal) [%]	growth (COLO 205 colon)	growth (DU-145 prostate) [%]	growth (K-562 leukemia)	growth (MALME-3M melanoma)	growth (MDA-MB-231 breast) [%]	growth (SF-268 CNS) [%]	growth (SF-295 CNS)	growth (SF-539 CNS)	growth (UACC-257 melanoma)	growth (RXF 393 renal)	growth (M14 melanoma)
O=C(NNc1nc2cc(F)c(F)cc2n2c(CN3CC4CNCC4C3)ccc12)c1cnccn1 (stereo unspecified)	16.8	26.7	10.8	1.73% (active)	37.4%	11.2%	16.9	16.5	11.4%	22.1	14.1%	7.02% (active)	39.6	15.8	5.87% (active)	8.64% (active)	7.77% (active)	–	–
COc1ccc2c(c1)c(-c1cc(N)n3nc(-c4cn(C)c5ccc(OC)cc45)cc3n1)cn2C	126	101	103	-64.3% (active)	86.8%	109%	46.1	91.9	123%	93.1	-16.6% (active)	98%	78.4	109	98.9%	94.9%	110%	128%	111%
Cc1noc(C)c1CSc1nc2ccccc2n1-c1ccccc1	95.6	104	69	107%	74.7%	–	91.2	82.6	105%	86.4	88.6%	118%	81.5	85.7	98.1%	95.3%	110%	60.4%	104%
Oc1cccc2ccc(-c3nnc(SCc4ccc(O)c5ncccc45)o3)nc12	35.2	39.9	25.8	1.33% (active)	-16% (active)	11.2%	15.9	21.1	31.7%	22.1	14.6%	-3.31% (active)	26.6	23.4	3.94% (active)	14.5%	0.0475% (active)	–	–
COc1ccc(-c2nn(-c3ccc(S(C)(=O)=O)cc3)cc2/C=N/O)cc1	94.7	108	109	102%	98.8%	100%	105	105	119%	107	107%	103%	96.7	108	106%	92.1%	104%	103%	109%
COc1ccc([C@@H]2c3[nH]c4ccccc4c3C[C@H]3C(=O)N(C4CCN(CC5CCCCC5)CC4)CC(=O)N23)c(OC)c1	74.1	90.3	72.9	82.5%	51.3%	85.2%	72.2	70.5	51.2%	80.8	22%	95.7%	75.5	67.2	98.6%	78.6%	84.8%	28.7%	–
COc1cc(OC)cc(C(=O)Nc2cccc(C#Cc3cccc4[nH]nc(N)c34)c2)c1	30.8	53.6	39	13%	43%	2.45% (active)	33.7	46.5	6.38% (active)	28.6	8.84% (active)	40.5%	19.1	33	27.5%	-63.9% (active)	53.4%	-19.4% (active)	-2.56% (active)
CCCCCCCn1cc2c(N[C@H](C)c3ccccc3)ncnc2n1	100	101	95.7	104%	94%	99.6%	106	105	115%	98.1	106%	94.2%	98.4	102	94.5%	98.8%	110%	97.1%	99.8%

— PubChem BioAssay (NCI)
